Methyltransferases: Primary Screen for Target Class Profiling of Small Molecule Inhibitors of Methyltransferases; calls only at 40 µM; hit rate 3.9% among 25,000; purified enzyme, MTase-Glo SAH luminescence; hits give low values; call rule not given here
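Each enzyme was assayed with SAM and its substrate. SAH formation detected by MTase-Glo luminescence; single-point 40 uM screen[…].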
Calls only; n = inactive; + = active, no number; ! = a repeat was not active. The full list was thinned out, with hits kept by preference.

SMILES	Methyltransferases
CC(C)OCCCNC(=O)c1cc2n(n1)CC(C)(C(=O)NC1CCCCC1)N(C)C2=O (centres undefined)	n
Cc1sc2c(c1C)C(c1ccc(Cl)cc1)=N[C@H](CC(=O)NCCCCNC(=O)COc1cccc3c1C(=O)N([C@H]1CCC(=O)NC1=O)C3=O)c1nnc(C)n1-2	+
Cc1cc2c(cc1Cl)N(C(=O)Nc1ccnc3ccccc13)CC2	+
CCOC(=O)CNC(=O)C1(C)Cn2c(ccc2-c2ccco2)C(=O)N1c1ccc(OC)c(OC)c1 (centres undefined)	n
CC(C)N1CCN(C(=O)CC2=C3CCCCC3NC2=O)CC1 (centres undefined)	n
CC(C)(C)c1cc2n(n1)CC(C)(C(=O)NC1CCCCCC1)N(c1ccc(F)cc1F)C2=O (centres undefined)	n
COc1cc(/C=C/C(=O)O[C@H]2[C@@H]3C=CO[C@@H](O[C@@H]4O[C@H](CO)[C@@H](O)[C@H](O)[C@H]4O)[C@@H]3[C@@]3(CO)O[C@@H]23)ccc1O	+
COc1cc(C2Oc3c(OC)cc(CCCO)cc3C2CO)ccc1O (centres undefined)	+
CCc1nc2cc(N3CCC(C(=O)NCc4cccnc4)CC3)cnc2nc1CC	n
CC(C)=CCCC1(C)Oc2cc3c(c4c2C2C(O4)C(C)(O)CCC21)CN(C(CCC(=O)O)C(=O)O)C3=O (centres undefined)	n
Cc1ccc(CNC(=O)CSc2nnc3n(C)c(=O)c4ccc(C(=O)NC5CCCCC5)cc4n23)cc1	n
CCn1c(=O)n(CC)c2cc(S(=O)(=O)N3CCN(Cc4ccc5c(c4)OCO5)CC3)ccc21	n
CC1(C(=O)NC2CCCCC2)Cn2c(cc3occc32)C(=O)N1Cc1ccccc1Br (centres undefined)	n
COc1cccc(CN2C(=O)c3nc4ccccc4n3CC2(C)C(=O)NCc2ccccc2)c1 (centres undefined)	n
CC(=O)Nc1ccc(NC(=O)c2cccc(CN3CCCC(C#N)C3)c2)cc1 (centres undefined)	n
COc1ccc(CNC(=O)Cn2ccc3cc(S(=O)(=O)N4CCCC4)ccc32)c(OC)c1	n
C[C@@]12CO[C@@H](CNS(C)(=O)=O)O[C@@H]1CC[C@]1(C)[C@@H]2CC[C@@H](O)[C@H]1CC(=O)NCc1ccco1	n
Cc1ccsc1CCNS(=O)(=O)c1ccc2[nH]c3c(c2c1)CCCC3	n
CN(C)CC1CCn2c(c(C3=C(c4cn(C)c5ccccc45)C(=O)NC3=O)c3ccccc32)C1 (centres undefined)	+!
Cc1ccc(O)c(N=Nc2ccccc2)n1	+
CCN1CCN(Cc2ccc(Nc3ncc(F)c(-c4cc(F)c5nc(C)n(C(C)C)c5c4)n3)nc2)CC1	+
CCc1cc2c(cc3n2CC(C)(C(=O)NC2CCC(C)CC2)N(CCN2CCOCC2)C3=O)s1 (centres undefined)	n
COc1ccc(CN2CCc3nc(C(=O)NCCOc4ccccc4)oc3CC2)cn1	n
O=C(NCC1CC1)C1CCc2ncc(-c3ccc(F)cc3)n2C1 (centres undefined)	n
CC1(C(=O)Nc2ccccc2)CN(Cc2ccccc2)Cc2ccc(N3CCOCC3)nc21 (centres undefined)	n
SMILES	Methyltransferases
Cc1ccc(C)c(-c2cc(C(F)(F)F)nn2-c2ccc(S(N)(=O)=O)cc2)c1	+
O=C(CN1C(=O)C2(CCCCC2)C1c1ccccc1)NCCc1c[nH]c2ccccc12 (centres undefined)	n
COc1ccc2nc(S(=O)(=O)Cc3ncc(C)c(OC)c3C)[nH]c2c1	n
COc1cc(/C=C/C(=O)OC2CC3CCC2(C)C3(C)C)ccc1O (centres undefined)	n
Cc1nc(-c2ccc(CNC(=O)CN3CCN(c4ncccn4)CC3)cc2)no1	n
CCOCCn1c(=O)n(Cc2cc(OC)ccn2)c2cc(C(=O)O)cnc21	n
Cc1cccc(CNC(=O)c2cc3n(n2)CC(C)(C(=O)NCc2ccccc2)N(C)C3=O)c1 (centres undefined)	n
NS(=O)(=O)c1ccc(-n2nc(C(F)(F)F)cc2-c2ccc(Cl)cc2)cc1	n
Nc1ncnc2c1c(-c1cccc(OCc3ccccc3)c1)cn2C1CC(CN2CCCC2)C1 (centres undefined)	+
Cc1ccc(C(=O)Cn2nc3n(Cc4ccc(F)cc4)c(=O)c4ccccc4n3c2=O)cc1	n
O=C(Cc1ccccc1)OC[C@H]1O[C@H](O[C@H]2O[C@H](CO)[C@@H](O)[C@H](O)[C@H]2O)[C@H](O)[C@@H](O)[C@@H]1O	n
CCCC1c2ccc(C)n2CCN1C(=O)Nc1cc(Cl)ccc1C(=O)OC (centres undefined)	n
CCOC(=O)c1cc2n(n1)CC(C)(C(=O)NCc1ccc(C)cc1)N(CCc1ccc(SC)cc1)C2=O (centres undefined)	n
CC1(C(=O)NC2CCCCC2)Cn2nc(-c3ccco3)cc2C(=O)N1CCc1ccc(Cl)cc1 (centres undefined)	n
CCOc1ccccc1CN1C(=O)c2cc3sccc3n2CC1(C)C(=O)NC1CCCCCC1 (centres undefined)	n
CS(=O)(=O)c1ccc(-n2nc(C(F)(F)F)cc2-c2ccc(F)cc2)cc1	n
O=C(O)CCCc1c[nH]c2ccccc12	n
CCc1nc(-c2c3n(c(=O)n(CC(=O)Nc4cc(C)on4)c2=O)CCCC3)no1	n
O=c1[nH]c2ccc(S(=O)(=O)N3CCCc4ccccc43)cc2[nH]1	n
COc1ccc2cc3n(c2c1)CC(C)(C(=O)NCC1CCCO1)N(Cc1ccccc1C)C3=O (centres undefined)	n
Cn1cnc(S(=O)(=O)NCCc2ccc(Cl)cc2)c1	n
CCOc1ccc(CCN2C(=O)c3cc4ccccc4n3CC2(C)C(=O)NCc2ccccc2)cc1 (centres undefined)	n
Cc1ccc(Cn2c(=O)c3ccccc3n3c(=O)n(CC(=O)c4ccc(F)cc4)nc23)cc1	n
